Among the data in PubChem BioAssay AID1508600 (Functional Genomics Laboratory (NCATS/FGL), 2020) are z-score values, retold here.

About 3,700 (7%) of roughly 53,000 sequences were called active. This excerpt belongs to a sample that is enriched for actives. Unmarked numbers belong to inactive results.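 The calls were made as follows: active = gene knockdowns whose robust z-score for IL-1 alpha signal is at least 2 or at most -2, so actives lie on both sides; inactive = the rest.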

The experiment can be described thus: Components of the Cytosolic LPS Sensing Pathway: Gene Identification via Genome-wide siRNA Screen.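 Also: robust z of the log signal after scaling to non-targeting control siRNA wells of the plate.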 Particulars: RAW264.7 macrophages, IL-1a HTRF, actives lie on both sides, screened at 100 nM (by protocol), cells primed 5 h with Pam3CSK4 first. A digest of the protocol: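 Using IL-1a HTRF as read-out, the screen measured release from RAW264.7 cells after 48h siRNA knockdown (100 nM), 5 h Pam3CSK4 priming and 24 h cytosolic LipidA. Values were expressed relative to negative-control wells as robust z-scores.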
On to GCCCUACCUUGAAUCCCAUTT against Olfr532, for which the z-score was -1.75. As to GUGGGAUUCCAGUAGAAAUTT against Olfr1116, the z-score is 0.559. Take GGUACAAAAUGGCUUGUUGTT against Tmem215: the z-score was 2.53 (active).

GGCUUUGUCUUGAAUGGCUTT against Adgre1: the z-score is -1.11.

Consider GGGUUCUUUCACUGAACGATT against Pskh1, for which the z-score is 0.9. For GGCUGUCAUGCAUUAUAUGTT against Tfeb, the z-score is -0.535. Under GCCAUGAAGCUAAAUAAUCTT against Optn stands -1.31. On to GGCCACUGAUCAACUAAAGTT against Zfp110, for which the z-score is 2.27 (active). The same measure for GGAAAUCAGCUGUGAAAAATT against Fbxl20: -0.628; for GCUAUGACAGUUAUGCUACTT against Cirbp: 0.874; for GGACAAGGUCUUUAAUGUUTT against Fbxo3: -0.263. On to GAGUGUUUCAGAUUCUUCATT against Klra8, for which the z-score is 0.329. CCUGAAGCCUCAAUACACATT against Ugt1a1: the z-score is 0.967. For GGAAUCCUCUGAAUAACCUTT against Vmn1r172, the z-score is -1.14. For GGUGUUUAAUUGCUCACUATT against Gramd4, the z-score is 1.13.

As for CGAUGUACUCCAUGUUGGGTT against Bpifb6, the z-score is 3.47 (active). Regarding CCAUUCUGAAUCUCUAAUCTT against Pigw, the z-score is 0.134. Consider CCCUAGUUUAUCUCCGGAUTT against Lhx1, for which the z-score was 1.15. Under GCUCAUAUACACCAUUUCUTT against Tmem171 stands -1.12. Under GGUGAUCACAAAUAUGAUGTT against Ubxn2b stands -0.173. For CGUGCCAUAAUACACUAUCTT against Gng5, the z-score was 2.79 (active).

For the sequence GGUAUGUUUUAUCUUGACATT against Olfr851, the z-score was 0.269. Consider CGGACUCAGUCAUCAUUGCTT against Atf7, for which the z-score was -1.46. Under GGUUUUGUACUUUCAUAGATT against Fam111a stands 0.523; under CCAAGUGGGAUUUGCCAACTT against Ifi47, -1.68. Under GGGAAACAGAUGAAAGAGUTT against Relch stands 0.0344; under CGGAUAUGAAUUUUUUGCUTT against Ppp1cb, 0.116; under UCCAUUUCGACCCUUGUACTT against Romo1, -2.88 (active). With GGUCUCUCGGACUUUUUCCTT against Adipor1, the z-score was -0.765. The same measure for GGGUAUGAGUGCAGACUAUTT against Zcchc9: 0.803; for GGACCACUUGUAGUAUUUGTT against Map7d1: 0.593. GGCCCAGUCCGAUAUUCUATT against Phxr4: the z-score was -0.797. As to GGAUUUCAGAAAGUGGCCUTT against Acad8, the z-score was -1.22. Under CGAACGUGAUGAGUUAUGGTT against Vmn1r83 stands -2.67 (active); under GGUCGUAUGGUGCUCAAGATT against Pira1, -1.76; under GGACCAUGAGAAAUUUAAUTT against Nr2f1, 1.41. As for GGUUUGCUGAGAAAUUAACTT against Btg3, the z-score is 0.958. CCCACUACUGUAAGACAUGTT against Trim46: the z-score is 0.614. The same measure for GCCUCACUCAGCAAAAGGATT against Ttc9c: -2.09 (active); for GCAAUGCAUGAAGACUCGUTT against Ecsit: 0.835.

Take CCUUAGGCAUGGUCUGGACTT against Gal3st2: the z-score was 0.897. Consider GGCAGUGGAGUUAACAACATT against Dsg1b, for which the z-score is -0.12. Turning to GGAGUUCAGGAAAAUUCUUTT against Fsd1l, the z-score is 0.0551. Under CCUGGCAGUAAUCACCAUUTT against Olfr1158 stands -0.117.

Turning to GGGUAUAGAAUGAUUAUGGTT against Ly6g2, the z-score is -2.39 (active).

In the case of GGGAGUUAUUUAAGAUUCUTT against Has1, the z-score is 0.0567. “GGGCUCUGUGGAAAUCAUGTT against Rnf187”: the z-score is -0.043. Consider GGUUUGUAGAGGCAUCAAGTT against Snph, for which the z-score is -0.13. For GAGAACGCGUUUUUGGGACTT against Defa5, the z-score is 1.66. Regarding GGUUGUUGGAAAAGAUGAATT against Ids, the z-score is -1.55. As to GCGUGAGCUAAUGUUCACATT against Agpat2, the z-score is -0.255. Consider GGUGAAACGGGAUGUUAACTT against Ppargc1b, for which the z-score is -0.102. The same measure for CGUGGACUAAAAGUUUUCATT against Mmp12: 3.63 (active); for GGAUUCAUAGACUUCAUAGTT against Impdh1: 0.608. Under GCAGAGGGCAACUCGUAAGTT against Gm6034 stands -0.843; under CCCUCAUUUACUCUAGUAATT against Defb12, 0.714. With GGCUAUUACCAUGGCCACUTT against Smim5, the z-score is -2.85 (active). Regarding GUGGGAAAUCAGUAUUUCCTT against AI467606, the z-score was 1.23.

For GCUUAAUGCCUUGAAACGATT against Tsg101, the z-score was 1.9.

For the sequence GCAAUACCUCAGAAAAAGUTT against Tmem165, the z-score is -4.14 (active). Regarding GGCCAUUUCUUUCAUAGAUTT against Dusp6, the z-score was 0.509. As for CCUGAAAUCCUGUAGCUACTT against Pgap3, the z-score was 1.35. In the case of GGAAUACGGAUUGAUGGAGTT against Fli1, the z-score was 2.19 (active).

As for GGAACUGGAAAUCUCAGAGTT against Pcdh12, the z-score was 0.447.

Regarding GGCAACAACAUACCUAAUATT against Rmdn1, the z-score was -0.756. In the case of GCUUCUAAGCUUUAGAGGGTT against Rassf10, the z-score was -1. The same measure for CCCAGUUGGUGUUUAUAUATT against Ppp3cb: 0.115; for GGUAUUUCGAAACCUCCGUTT against H2-Q10: 2.01 (active); for GGCCUUUACACGUGAGUCUTT against Zfp420: -0.864. Regarding GGCGUGAUCGCUCUCCAAUTT against Ncoa5, the z-score was 0.834. Turning to GGUCGGUUGCUUUAGUGAATT against Magee2, the z-score was 1.42. Under GGCUGUUUCUGUCAUGGUUTT against Nup133 stands 0.383; under GGUGAAUCAGACAUACUAUTT against Snupn, 3.31 (active). Under GGCCUUCAUUGAGAUGAACTT against Ptbp1 stands -1.17. Turning to GCAAAGCCCUAUUCCUAAUTT against Vmn2r42, the z-score was 1.21. With GGUUCAGAUGGGAAAAAGGTT against Khdrbs2, the z-score was -2.41 (active). Regarding GGAACGUAUACCUAUACCCTT against Huwe1, the z-score was -0.263. In the case of GGAUUCUUUGGUCUAUUUCTT against Pudp, the z-score is -0.308. With GCAGGAGUUUAUCAGAGGATT against Prim2, the z-score was -1.64. For the sequence CGAGGGUCUGAAAAAUUACTT against Ighg, the z-score is 1.28. Turning to GAUGAAGAGGCAGGCCAAGTT against Nkx2-4, the z-score is 2.63 (active). Under GCUCAUGCAUGGCUGUACATT against Gbp9 stands 0.603. In the case of GACUAACCAGAUGAAAGUCTT against Vmn1r11, the z-score was -0.66. The same measure for GGAAUAAAACUUCUGAGAATT against Oog1: -1.66. As for GGGAAUAGUUUAUAUGGACTT against Ccl20, the z-score is 0.315. The same measure for GCAAAUACUCAAGUUCAGATT against Cpt1b: 0.382. Turning to GGCGAGUUCAGGAGUUUACTT against Fmnl1, the z-score is 2.55 (active). The same measure for GGUGGCCAAGAAUGUGAAUTT against Cxcl17: 1.38; for GGCUGAAGUUCAUGAUGGCTT against Cd209d: 1.7. Take GGAUGAACUCAUGAGAGCCTT against Cyb5r4: the z-score was -0.323.

Consider GCCAAGGUUAUCAUGAAUGTT against F13a1, for which the z-score is -0.141. As to CCUAUUGAAAAGCCAAACUTT against Lypd11, the z-score was -0.651. Under GGAUGCCAGAAGAAUAUUCTT against Pnlip stands 2.43 (active); under GCUAAAGCUAAGAUUGAAGTT against Poli, -0.0266; under CCGUUGAUAUCCACAUGAATT against Plod3, 1.97. Take GGCGACACAAUAAGACAGATT against Wdr19: the z-score is 0.648. With GGAGUACAUGGUACACGUUTT against Fut8, the z-score is 1.52.

On to GGGAAUAUGUGAAACAGACTT against Syk, for which the z-score is -0.229. As to GGCAGCUUCAGGAACCAAUTT against Krt5, the z-score is -2 (active). The same measure for GCCUAUUCGAAUUUGGGAATT against Ogt: -0.0977. Regarding GGGUCACGUGCUGUCUCAUTT against Slc22a20, the z-score was -1.55.

On to UAACUGGGCUCACGUUGACTT against Pou2f1, for which the z-score was 0.47. As for CGCUGAAAUGGUGAAUAAATT against Recql, the z-score was -0.0529.

CCAAGAUGGGUUCAUCUCUTT against Cabp5: the z-score is 2.39 (active). With “GGCAGAGCCAGGAUGUCUUTT against Msmb”, the z-score was -1.2.

On to GGUCUUGGCACAAUUACAUTT against Actl6a, for which the z-score is -2.07 (active).

Regarding CCCUUGCUUGCUAAGAUUUTT against Scyl3, the z-score is -0.684. On to CCAGGAACCUAUUGAAUCUTT against Plpp7, for which the z-score was 1.15.
